The sample as a whole holds a higher share of hits than the screen did.
Pf Dd2 inh: Plasmodium falciparum Dd2 growth inhibition; Potency, µM (top dose mostly 28.9 µM), for inactives: at the top dose activity, negative = inhibition, hits mostly inhibitors; 120,000 compounds, 4.3% hits; P. falciparum Dd2 growth, SYBR Green, 72 h; active = well fitted inhibition curve with a large enough effect;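 also: plate controls were DMSO vehicle for no effect and reference drug for full effect; nearly all actives have a fitted effect of over 65% in size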
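Infected erythrocytes (Dd2, 0.3% parasitemia, 2.5% hematocrit final) are added to compound in RPMI-1640/Albumax II medium, grown 72 h at 37C in low oxygen, then lysed with saponin/Triton-X containing SYBR Green and read by fluorescence.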
Starred values were filed as active, the others as inactive; i = inactive; ! = a repeat was not active; [ ] = another dose, or the depositor's remark. Potency is read from the fitted curve at half-maximal effect.

SMILES	Pf Dd2 inh
COc1ccc(C2Cn3nnc(C(=O)N4CCC(C(=O)NC5CC5)CC4)c3CO2)cc1 (stereo not drawn)	-15.8%
CC(C)NC(=O)C[C@@H]1c2nc(NC(=O)N3CCOCC3)sc2C[C@@H]2[C@](C)(CO)[C@H](O)CC[C@]21C	-16.3%
CC(=O)c1ccc(NC(=O)c2cnn(-c3cccc(F)c3)c2-n2cccc2)cc1	3.9%
CS(=O)(=O)N1Cc2ccccc2CC2(CCCN2Cc2cccnc2)C1 (stereo not drawn)	-7.7%
COCCNC(=O)Cn1cnc2sc(C)c(S(=O)(=O)N3CCN(c4ccccc4OC)CC3)c2c1=O	4.0%
COc1ccc(Cn2cc(C(=O)c3ccc(C)c(C)c3)c(=O)c3ccccc32)cc1	11.2µM*
COc1ccc(-c2nc3n(n2)C(c2cccc(C)c2)C(C(N)=O)=C(C)N3)cc1OC (stereo not drawn)	-9.5%
O=C(c1cccc(O)c1)N1CCC(CO)(CN2CCCC2)CC1	-0.7%
Cc1ccc(NC(=O)C2(C)CCCCC(=O)N2)cc1 (stereo not drawn)	-14.9%
Cc1[nH]c2ccccc2c1C(c1ccccc1)c1ccc(Cl)s1 (stereo not drawn)	8.91µM*
CCOc1ccc(-c2cc(C(=O)N3CCN(c4cccc(C)c4)C(C)C3)c3ccccc3n2)cc1 (stereo not drawn)	-28.6%
CCC(=O)N1CCc2cc(Br)cc(S(=O)(=O)CCC(=O)Nc3cccc(C)c3C)c21	-1.8%
CCc1ccc(NC(=O)c2cnn(-c3c(C)cccc3C)c2C2CCN(C(=O)OC(C)(C)C)CC2)cc1	-9.8%
Cc1nonc1CC(=O)N1CCc2onc(-c3ccc(F)c(F)c3)c2C1	-6.7%
CCOc1cc(=O)n2c(c1C(=O)NCCCN1CCCCC1)CCCCC2	5.2%
COc1ncccc1-c1nc(-c2c(C)noc2C)cc2c1cc(C)n2CCN(C)C	i
O=C(CCc1ccccc1)N1CCC(Cc2nc(-c3ccc(F)cc3)no2)CC1	i
CN(C)CCCn1ccnc1C1CCN(C(=O)C2CCCN(C)C2)CC1 (stereo not drawn)	11.4%
CN(C)[C@H]1C[C@@H](Cc2cc(COc3ccccc3)on2)C1(C)C	i
O=C1c2cnc(-c3ccc(F)cc3F)nc2OCCN1Cc1ccc(F)cc1F	-1.6%[44.1 µM]
COc1ccc(CCNC(=O)CC2CCOCC2)cc1OC	51.8%
COc1ccc(F)c(CN2CCCC(O)(CN3CCOC(C)(C)C3)C2=O)c1 (stereo not drawn)	8.7%
COc1ccc2nc3n(c2c1)[C@@H](CNC1CCN(C)CC1)COC3	13.1%[44.1 µM]
COc1ccccc1C(=O)N1CCC(Cc2n[nH]c(C)n2)CC1	11.4%
COCCNC(=O)c1ccc2c(c1)N(Cc1cc(C)ccc1C)C(=O)c1ccccc1S2(=O)=O	-24.7%
SMILES	Pf Dd2 inh
Cc1ccc(-c2nnc(C3CN(C(=O)c4ccc(C)nc4)CC34CCOCC4)o2)cc1 (stereo not drawn)	-5.3%
O=C(c1cccs1)N(Cc1cccnc1)c1nc2c(F)cc(F)cc2s1	i
COc1ccc(C(=O)N(C)C2CCc3ccccc32)cc1 (stereo not drawn)	i
COc1ccc(-n2ncc(C(=O)N3CCOCC3)c2C2CCN(C(=O)OC(C)(C)C)CC2)cc1	41.4%
CCn1ncc(CN2CCCN(Cc3ccncc3)C(c3ccccc3)CC(=O)NCC2)c1C (stereo not drawn)	-4.2%
CCOc1ccc(C(=O)N2CCC(Cc3nc(-c4ccc(F)cc4)no3)CC2)cc1OCC	5.01µM*
Cc1ccc(NCc2ccccc2-c2nnc(-c3ccccc3Cl)o2)cc1Cl	-24.4%
COc1ccccc1N1CCN(C(=O)Cn2ccn3nc(-c4ccc(F)cc4)c(CO)c3c2=O)CC1	8.91µM*
Cc1cccc(OCC(=O)Nc2c(C(=O)Nc3ccc(F)cc3)oc3ccccc23)c1	28.9%
O=S(=O)(NC1CCc2nnc(C3CC3)n2CC1)c1cccnc1 (stereo not drawn)	31.8%
COCCCNc1nc2c(S(=O)(=O)c3ccc(C)cc3)nnn2c2ccccc12	0.4%
COc1ccc(Nc2cc(C)nc(-n3nc(C)cc3C)n2)cc1Cl	3.55µM*
Cc1ccc(-c2cn[nH]c2C2CCCN(C(=O)CN3CCOCC3)C2)cc1 (stereo not drawn)	-16.7%
O=C(c1ccc(Br)o1)N1c2ccccc2CC1c1nnc(C2CCOCC2)o1 (stereo not drawn)	i
CCC(C)NC(=O)c1ccc2c(c1)N(Cc1ccccc1)C(=O)c1ccccc1S2(=O)=O (stereo not drawn)	3.16µM*
CCCCN(CCCC)CCNC(=O)c1cc(-c2cccnc2)nc2ccc(S(=O)(=O)N3CCC(C)CC3)cc12	-24.9%
NC(=O)[C@@H]1C[C@H](Oc2cccnc2)CN1S(=O)(=O)c1ccccc1	-9.1%
CCc1nc2c(c(-c3ccc(O)cc3)n1)CCN(Cc1ccncc1)CC2	i
Cc1ccc(COC(=O)c2[nH]c3c(c2C)C(=O)CC(c2ccc(Cl)cc2)C3)cc1 (stereo not drawn)	-6.3%
CCc1ccc(C2=C(C)C(N3CCC(C(=O)NCc4ccccc4)CC3)=NS2(=O)=O)cc1	3.3%
Cc1nc(N2CCCCC2)n(CC(=O)Nc2cccc(F)c2)c(=O)c1C	3.98µM*
COCCc1noc(-c2nnn3c2COC(c2ccc(F)cc2)C3)n1 (stereo not drawn)	i
O=C(Nc1ccc2c(N3CCCC3)ncnc2c1)c1ccccc1Cl	12.6µM*
O=C(Nc1ccccc1)N1CCC(Oc2ncccc2C(=O)N2CCOCC2)C1 (stereo not drawn)	16.0%
CCOC(=O)c1c(C)[nH]c(C)c1S(=O)(=O)N1CCC(C(=O)N2CCN(c3ccccc3F)CC2)CC1	i
SMILES	Pf Dd2 inh
COc1ccc(-n2nc(C3CCN(Cc4ccc(C)cc4)CC3)[nH]c2=O)cc1	12.6µM*!
CN(C)c1ccc(-c2nnnn2[C@H]2CO[C@H]3[C@@H]2OC[C@@H]3NS(=O)(=O)c2ccc3ccccc3c2)cc1	-28.1%
CCCCN(C)CCCNC(=O)Cn1ncc2c3ccccc3n(Cc3ccccc3F)c2c1=O	5.62µM*
Cc1cc(C(=O)N2CCC3(CC2)CC(N(C(=O)c2ccccc2)C2CC2)CCO3)n(C)n1 (stereo not drawn)	-24.2%
COc1ccc(C(=O)N2CCC3(CC2)CNC(=O)c2ccccc2O3)cc1	-16.2%
O=C1NCc2ccccc2CC12CCCN2Cc1ccc(F)cc1F (stereo not drawn)	-0.4%
CN(CC1CCOCC1)C(=O)c1ccc(Cl)s1	-18.5%
COc1cc(-n2cnnn2)cc(-n2ccnc2-c2cc3n(n2)CCCNC3)c1	5.8%
CCCN1C(=O)C(CC(=O)N2CCOCC2)Sc2ncccc21 (stereo not drawn)	4.6%
CCOc1ccc(-c2noc(CSc3nnc(Cc4ccccc4)n3-c3cccc(C)c3)n2)cc1	10µM*
CCOc1ccc(C(=O)N2CCC3(CCNC(=O)CC3)CC2)cc1	-21.6%
Cc1c(Cl)cccc1NC(=O)C(C)n1c(=O)cc(-c2ccccc2)c2c(C)nn(C)c21 (stereo not drawn)	i
CN1C(=O)C2(CCN(C(=O)Nc3ccccc3F)C2)c2ccccc21 (stereo not drawn)	i
CC(C)C[C@H](CO)NC(=O)C[C@@H]1c2nc(NC(=O)c3ccco3)sc2C[C@@H]2[C@](C)(CO)[C@H](O)CC[C@]21C	8.91µM*
O=C1NCCCCCCN(C(=O)Nc2ccccc2)[C@H]2CCCC[C@@H]12	7.4%
Cc1ccc(C)c(N(C)C(=O)C2CCN(c3ncnc4c3nc3n4CCCCC3)CC2)c1	8.91µM*
COc1ccc(-n2ncc(C(=O)NCCN3CCOCC3)c2C2CCN(C(=O)OC(C)(C)C)CC2)cc1	-8.8%
Cc1ccc(-c2ncc(NC(=O)c3ccccc3C(F)(F)F)cn2)cc1	i
O=C(c1ccc(F)cc1)N1CCC(Oc2cccnc2)C1 (stereo not drawn)	12.2%
COc1cc(=O)n2c(c1C(=O)Nc1cccc(F)c1)CCCC2	9.3%
Cc1ccc2c(c1)N1C(=O)OC[C@@H]1CCN(C1CCOCC1)C2	12.5%[44.1 µM]
O=C1NCCCCCCN(Cc2ccncc2)[C@@H]2CN(S(=O)(=O)c3ccc4c(c3)CCC4)CC[C@H]12	2.82µM*
COc1ccc(CCC(=O)NCC(=O)N2CCCCCNC(=O)CC2c2ccccc2)cc1 (stereo not drawn)	i

Compound activity deposited in PubChem BioAssay by National Center for Advancing Translational Sciences (NCATS).
